Test results as given in PubChem BioAssay AID687038 (Broad Institute, 2013).
Calls of active or inactive are those of the source.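 The calls were made as follows: active = curve showing a falling signal whose half-maximal concentration is at most twice the top valid dose; inconclusive = flat curve with a moderate drop, or an unreliable fit; inactive = the rest.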

Assay: endogenous miR-21 quantity in Huh7 cells – cell-based, RT-qPCR, dry powder, selectivity assay for miR-122 inhibitor project, dose response (AID 687038)
Settings: Huh7 miR-21 levels, qRT-PCR, 48 h; series mostly up to 35 µM; relative miR-21 level (fold): at the top concentration

Relative miR-21 level (fold), inactive:
C[C@H](CO)N1C[C@H](C)[C@@H](CN(C)C(=O)C2CCOCC2)Oc2cc(C#Cc3ccncc3)ccc2S1(=O)=O 0.591 fold, O=C(c1ccc(CN2CCOCC2)cc1)N1CCc2ccccc21 1.02 fold, CCOC(=O)N1CCC(NC(=O)c2ccc3nc(N4CCC(C)CC4)sc3c2)CC1 0.949 fold, COCC(=O)N(C)C[C@H]1Oc2cc(-c3ccc(C#N)cc3)ccc2S(=O)(=O)N([C@@H](C)CO)C[C@H]1C 0.872 fold, COCC(=O)N(C)C[C@H]1Oc2cc(-c3ccccc3F)ccc2S(=O)(=O)N([C@H](C)CO)C[C@H]1C 1.56 fold, C[C@H]1CN([C@@H](C)CO)C(=O)c2cc(-c3ccc(C#N)cc3)cnc2O[C@H]1CN(C)Cc1cncnc1 0.821 fold, CO[C@@H]1CN(C)C(=O)c2cc(NS(=O)(=O)c3ccc(Oc4ccccc4)cc3)ccc2OC[C@H](C)NC[C@@H]1C 0.767 fold, COCC(=O)N(C)C[C@H]1Oc2cc(C#Cc3cccnc3)ccc2S(=O)(=O)N([C@H](C)CO)C[C@H]1C 2.76 fold, CN1C(=O)c2cc(NC(=O)c3cccc(F)c3)ccc2OC[C@H]2O[C@@H](CC(=O)O)CC[C@H]21 2.53 fold, CCN(CC)C(=O)c1cccc(NC(=O)c2ccc(Cl)cc2Cl)c1 0.676 fold, C[C@@H]1CN([C@H](C)CO)S(=O)(=O)c2ccc(C#Cc3ccncc3)cc2O[C@H]1CN(C)C(=O)C1CCOCC1 0.753 fold, CCn1cc(C(=O)O)c(=O)c2cc(F)c(N3CCNCC3)nc21 1.59 fold, CNC[C@@H]1Oc2cc(C#CC3CCCCC3)ccc2S(=O)(=O)N([C@@H](C)CO)C[C@@H]1C 1.32 fold, Cc1cc(C(C)(C)C)cc(S(=O)(=O)NCCc2ccncc2)c1C 1.35 fold, CN1C(=O)c2cc(NC(=O)c3cccc(F)c3)ccc2OC[C@H]2O[C@H](CC(=O)O)CC[C@@H]21 0.751 fold, C/C=C/c1cnc2c(c1)C(=O)N([C@@H](C)CO)C[C@H](C)[C@H](CN(C)S(=O)(=O)c1ccc(OC)cc1)O2 1.01 fold, C[C@@H]1CN([C@@H](C)CO)S(=O)(=O)c2ccc(C#Cc3ccncc3)cc2O[C@@H]1CN(C)C(=O)C1CCOCC1 0.684 fold, O=C(NCc1ccccc1Cl)c1ccc(CNc2c(NC3CCCCC3)c(=O)c2=O)cc1 0.249 fold, CN1C(=O)c2cc(NC(=O)c3cccc(F)c3)ccc2OC[C@@H]2O[C@@H](CC(=O)O)CC[C@@H]21 0.771 fold, CN(CC(=O)Nc1cccc(Cl)c1)S(=O)(=O)c1ccc2c(c1)n(C)c(=O)c(=O)n2C 1.34 fold, C[C@H]1CN([C@@H](C)CO)S(=O)(=O)c2ccc(C#Cc3ccncc3)cc2O[C@H]1CN(C)C(=O)C1CCOCC1 0.804 fold, C[C@H](CO)N1C[C@H](C)[C@H](CN(C)C(=O)C2CCOCC2)Oc2cc(C#Cc3ccncc3)ccc2S1(=O)=O 0.799 fold, O=C(c1ccc(CNc2c(NC3CCCCC3)c(=O)c2=O)cc1)N1CCc2ccccc21 0.61 fold, C[C@H]1CN([C@@H](C)CO)S(=O)(=O)c2ccc(C#Cc3ccncc3)cc2O[C@@H]1CN(C)C(=O)C1CCOCC1 0.89 fold, CN1C(=O)c2cc(NC(=O)c3cccc(F)c3)ccc2OC[C@@H]2O[C@@H](CC(=O)O)CC[C@H]21 1.08 fold [at 30 µM], COc1ccc(S(=O)(=O)N(C)C[C@@H]2Oc3ncc(/C=C/c4ccccc4)cc3C(=O)N([C@@H](C)CO)C[C@@H]2C)cc1 1.54 fold, OCc1ccc(-c2nn(Cc3ccccc3)c3ccccc23)o1 1.18 fold, C[C@H]1CN([C@@H](C)CO)C(=O)c2cc(-c3ccc(C#N)cc3)cnc2O[C@H]1CN(C)C(=O)Nc1ccc(C(F)(F)F)cc1 0.659 fold, C[C@@H]1CN([C@H](C)CO)S(=O)(=O)c2ccc(/C=C/c3ccccc3)cc2O[C@@H]1CN(C)C(=O)c1cccnc1 0.881 fold, COc1cccc(-c2ccc3c(c2)O[C@H](CN(C)C(=O)C2CCOCC2)[C@H](C)CN([C@@H](C)CO)S3(=O)=O)c1 1.15 fold, COc1ccc(-c2cnc3c(c2)C(=O)N([C@@H](C)CO)C[C@H](C)[C@H](CN(C)S(=O)(=O)c2ccc(OC)cc2)O3)cc1 0.767 fold, COCC(=O)N(C)C[C@@H]1Oc2ncc(-c3ccc(C#N)cc3)cc2C(=O)N([C@@H](C)CO)C[C@@H]1C 1.45 fold
